Results filed as inconclusive are left out. Activity calls are given as the source filed them. Unless noted, calls come from the whole dose curve; as a rule, active = well fitted curve in the direction sought with a large enough effect; inconclusive = small, poorly fitted or top-dose-only effect, or another doubt; inactive = no such curve, though single readings can be large; an effect the other way counts as inactive or inconclusive.

This is an account of results in PubChem BioAssay (NCATS).

The target in assay [1] is Cytochrome P450 2C19 (Homo sapiens) (UniProt P33261). In words: qHTS for inhibitors of CYP2C19 against the NCATS DSHEA and TCM libraries (AID 1919974).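 Note: luminescence from luciferin released by CYP2C19 oxidation of a pro-luciferin substrate; % is set by controls: 0 for no effect and ±100 for the full control effect.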 The essentials:
(§1)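 Concentration-response screening with isoform-matched pro-luciferin substrates. The CYP reaction was initiated by NADPH regenerating solution and ran 30-45 min in darkness at room temperature.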

The nature of assay [2]: KB-3-1 P-gp reporter qHTS against the NCATS DSHEA and TCM libraries (AID 1919975). Note: 0% is about no effect. Summed up: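 72 h exposure of KB-3-1 cells (DMEM, 10% FBS) to DSHEA/TCM samples, concentration-response; cell viability measured as CellTiter-Glo luminescence after 30 min at room temperature.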
Assay [3] is described as follows: qHTS Counterscreen for compound interference against the NCATS DSHEA and TCM libraries (AID 1919978). Note: % of control where 0% means no effect. Particulars: firefly luciferase detection reagent interference, luminescence. The essentials:
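Read-out is luminescence after 30 min at RT with luciferin detection reagent. Before that, compounds (19.5 nM to 39.8 uM final) sat 15 min at RT with 1 uM D-luciferin or 100 mM potassium phosphate buffer. PTC124 served as intraplate control.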
(In general: In qHTS, concentration-response curves come from the screen itself.)

Assay [4] can be described thus: Dual reporter qHTS for agonist of Pregnane X Receptor (hPXR) against the NCATS DSHEA and TCM libraries: Fluorescence readout (AID 1920058). Note: 0% is about no effect. The essentials: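 Cells were plated at 2000 per well and allowed to attach for 5 h. Test substances were pinned in and incubated roughly 24 h. CellTiter-Fluor was then added and fluorescence measured after 1 h.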
The target of assay [5] is Nuclear receptor subfamily 1 group I member 2 (Homo sapiens) (UniProt O75469). Nature of the assay: Dual reporter qHTS for agonist of Pregnane X Receptor (hPXR) against the NCATS DSHEA and TCM libraries: Luminescence readout (AID 1920059). Note: 0% is about no effect. The essentials: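 hPXR-LucHepG2 cells in phenol red-free DMEM with 5% charcoal-stripped FBS, 2000 cells/well, attached 5 h, then exposed 24 h at 37C to compounds; rifampicin as positive agonist control (2.8 nM–92 uM). Luciferase luminescence read.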
Sequence of Nuclear receptor subfamily 1 group I member 2 (Homo sapiens) (O75469 whole entry, looked up): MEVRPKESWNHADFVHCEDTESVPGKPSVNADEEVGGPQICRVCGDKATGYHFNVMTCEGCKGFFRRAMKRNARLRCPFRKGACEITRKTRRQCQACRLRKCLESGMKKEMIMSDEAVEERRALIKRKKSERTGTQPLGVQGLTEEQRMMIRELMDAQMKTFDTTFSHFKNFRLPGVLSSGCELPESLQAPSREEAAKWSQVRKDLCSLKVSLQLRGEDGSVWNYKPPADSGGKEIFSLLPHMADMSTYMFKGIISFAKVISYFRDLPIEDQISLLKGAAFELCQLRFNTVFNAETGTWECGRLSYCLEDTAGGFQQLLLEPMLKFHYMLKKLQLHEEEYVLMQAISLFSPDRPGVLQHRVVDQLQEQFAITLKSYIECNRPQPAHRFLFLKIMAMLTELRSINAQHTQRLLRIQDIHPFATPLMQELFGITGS

For assay [6] the target is unchanged. In words: Dual reporter qHTS for antagonist of Pregnane X Receptor (hPXR) against the NCATS DSHEA and TCM libraries: Luminescence Readout (AID 1920060). Note: 0% is about no effect. The essentials:
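Rifampicin-stimulated (2 uM final) hPXR-luciferase HepG2 cells were treated for 24 h with DSNP/TCM substances. Viability came from CellTiter-Fluor fluorescence, reporter activity from ONE-Glo luminescence.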

A short description of assay [7]: qHTS profiling for inhibitors of Plasmodium falciparum proliferation (AID 504749).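 Note: 0% = DMSO vehicle and full inhibition = artemisinin control; nearly all actives have a fitted effect of over 60% in size.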 Particulars: P. falciparum in erythrocytes, SYBR Green DNA, 72 h, at 28.7 µM (top of the series). Summed up:
(§2)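 Quantitative HTS: compounds pinned into medium, infected erythrocytes added (0.3% parasitemia, 2.5% hematocrit), 72 h culture at 37 C under 5% CO2. Saponin/Triton lysis with SYBR Green I, overnight RT, then fluorescence read.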

A further assay concerns AA1029. The description is as above. Particulars: P. falciparum in erythrocytes, SYBR Green DNA, 72 h; series mostly up to 28.7 µM. Summed up:
as §2

A further assay relates to ATS95. Described as above. Particulars: P. falciparum in erythrocytes, SYBR Green DNA, 72 h; series mostly up to 28.7 µM. Summed up:
as §2

The next assay concerns C2A. The description is as above. Particulars: P. falciparum in erythrocytes, SYBR Green DNA, 72 h; series mostly up to 28.7 µM. Summed up:
as §2

Another assay has as its system CP185. The description is as above. Particulars: P. falciparum in erythrocytes, SYBR Green DNA, 72 h; series mostly up to 28.7 µM. Summed up:
as §2

The target in assay [8] is Cytochrome P450 2D6 (Homo sapiens) (UniProt P10635). Nature of the assay: qHTS for inhibitors of CYP2D6 against the NCATS DSHEA and TCM libraries (AID 1919972). Note: % is set by controls: 0 for no effect and ±100 for the full control effect. Summed up:
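CYP2D6 enzyme with pro-luciferin substrate in manufacturer buffer (typically 100 mM KPO4), preincubated 15 min RT with substances (most at 19.5 nM upward); NADPH regeneration system (1x) started 30–45 min RT reaction; P450-Glo luminescence read after 30 min; quinidine as intraplate control.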

For assay [9], the target named is Cytochrome P450 2C9 (Homo sapiens) (UniProt P11712). Nature of the assay: qHTS for inhibitors of CYP2C9 against the NCATS DSHEA and TCM libraries (AID 1919973).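 Note: luminogenic pro-luciferin CYP2C9 substrate turned into luciferin with NADPH regeneration; % is set by controls: 0 for no effect and ±100 for the full control effect.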 Summed up:
as §1

In the next assay the test system is 3D7. In words: qHTS profiling for inhibitors of Plasmodium falciparum proliferation (AID 504749).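 Note: 0% = DMSO vehicle and full inhibition = artemisinin control; nearly all actives have a fitted effect of over 60% in size.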 Particulars: P. falciparum in erythrocytes, SYBR Green DNA, 72 h; series mostly up to 28.7 µM. Summed up: as §2
Another assay relates to 7G8. The assay is described as above. Particulars: P. falciparum in erythrocytes, SYBR Green DNA, 72 h; series mostly up to 28.7 µM. The essentials: as §2
In a further assay the test system is AS120. The assay is described as above. Particulars: P. falciparum in erythrocytes, SYBR Green DNA, 72 h; series mostly up to 28.7 µM. Summed up: as §2
The test system of another assay is ATS189. Described as above. Particulars: P. falciparum in erythrocytes, SYBR Green DNA, 72 h; series mostly up to 28.7 µM. Summed up: as §2
The subject of a further assay is CP191. Described as above. Particulars: P. falciparum in erythrocytes, SYBR Green DNA, 72 h; series mostly up to 28.7 µM. The essentials: as §2
The next assay has as its system CP192. The description is as above. Particulars: P. falciparum in erythrocytes, SYBR Green DNA, 72 h; series mostly up to 28.7 µM. The essentials:
as §2

Assay [10] is described as follows: qHTS drug screen for cell cycle checkpoint inhibitors in PARPi-resistant BRCA-mutant ovarian cancer cell lines. (AID 1963452; calls by dose curve). Particulars: PEO1/OlaR viability, CellTiter-Glo luminescence, 96 h, stronger effect = lower value. Summed up: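 PEO1, PEO4 and PEO1/OlaR ovarian cancer cells, 600 per well, exposed 96 h at 37C to a dilution series. Viability read by CellTiter-Glo luminescence, normalized to DMSO and empty wells; activity summarized as Z-AUC.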

Sequence of Cytochrome P450 2C19 (Homo sapiens) (P33261 whole entry, looked up, canonical isoform): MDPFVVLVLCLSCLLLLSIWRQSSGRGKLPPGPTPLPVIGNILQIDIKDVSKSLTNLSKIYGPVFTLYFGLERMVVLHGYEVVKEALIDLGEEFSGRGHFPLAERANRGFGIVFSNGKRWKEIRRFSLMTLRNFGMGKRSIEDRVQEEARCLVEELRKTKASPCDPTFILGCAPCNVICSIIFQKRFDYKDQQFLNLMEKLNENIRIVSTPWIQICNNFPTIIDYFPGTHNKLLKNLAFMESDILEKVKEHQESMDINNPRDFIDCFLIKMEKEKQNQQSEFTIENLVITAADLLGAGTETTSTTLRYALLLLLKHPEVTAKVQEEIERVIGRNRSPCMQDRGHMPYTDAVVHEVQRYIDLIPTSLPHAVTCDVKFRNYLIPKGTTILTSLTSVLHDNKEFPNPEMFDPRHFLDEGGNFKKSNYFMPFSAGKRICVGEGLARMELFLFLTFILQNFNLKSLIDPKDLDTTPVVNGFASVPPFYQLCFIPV
Sequence of Cytochrome P450 2C9 (Homo sapiens) (P11712 whole entry, looked up): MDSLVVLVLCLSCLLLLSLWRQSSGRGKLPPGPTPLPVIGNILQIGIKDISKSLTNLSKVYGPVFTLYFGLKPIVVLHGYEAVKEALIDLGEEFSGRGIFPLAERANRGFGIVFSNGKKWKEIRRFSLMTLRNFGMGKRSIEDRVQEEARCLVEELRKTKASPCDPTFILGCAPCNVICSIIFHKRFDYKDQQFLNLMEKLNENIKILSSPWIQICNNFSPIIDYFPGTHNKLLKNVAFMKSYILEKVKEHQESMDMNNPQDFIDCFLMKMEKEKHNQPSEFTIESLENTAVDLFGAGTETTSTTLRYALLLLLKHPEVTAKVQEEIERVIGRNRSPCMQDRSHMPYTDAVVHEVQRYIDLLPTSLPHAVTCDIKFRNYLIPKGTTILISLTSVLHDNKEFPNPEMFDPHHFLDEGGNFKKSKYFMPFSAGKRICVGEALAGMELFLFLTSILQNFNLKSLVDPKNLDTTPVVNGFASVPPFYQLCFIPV
Sequence of Cytochrome P450 2D6 (Homo sapiens) (P10635 whole entry, looked up): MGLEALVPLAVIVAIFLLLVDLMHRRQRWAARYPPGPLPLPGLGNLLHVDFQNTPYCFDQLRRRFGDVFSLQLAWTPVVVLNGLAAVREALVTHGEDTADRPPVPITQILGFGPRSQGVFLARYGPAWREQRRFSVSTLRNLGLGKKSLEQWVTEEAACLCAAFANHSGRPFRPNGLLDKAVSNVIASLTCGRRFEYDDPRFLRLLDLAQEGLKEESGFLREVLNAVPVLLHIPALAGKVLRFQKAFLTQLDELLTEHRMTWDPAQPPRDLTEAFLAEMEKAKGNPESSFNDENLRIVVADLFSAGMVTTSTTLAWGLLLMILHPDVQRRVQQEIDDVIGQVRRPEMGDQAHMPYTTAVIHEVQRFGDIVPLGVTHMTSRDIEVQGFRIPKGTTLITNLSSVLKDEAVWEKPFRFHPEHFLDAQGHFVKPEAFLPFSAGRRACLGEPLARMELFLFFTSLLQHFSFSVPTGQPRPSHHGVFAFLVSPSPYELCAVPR

Take `Oc1cccc(O)c1O`: the Potency entry (in [1]; in assay [5]; with AA1029; in the assay with ATS95; in the assay with C2A; in the assay on CP185) was “inactive” throughout. For the same compound, the compound was classed as inactive in assay [2], in assay [4] and in assay [6]. Further, the max response in assay [3] was -3.78% (inactive). The activity, negative = inhibition is -26.1% (inactive) in assay [7] (parasite line A) and -8.69% (inactive) in [7] (parasite line B).

On to `O=C(O)/C=C/c1ccccc1`, for which the compound was classed as inactive in [8], in [2], in assay [4] and in assay [6]. Also, the Potency entry (in assay [9]; in assay [1]; in assay [5]; with 3D7; in the assay with 7G8; in the assay on AA1029) was “inactive” throughout. The Potency entry in the assay on AS120, in the assay on ATS189, with ATS95, with C2A, in the assay on CP185 and in the assay with CP191 was “inactive” throughout. For the same compound, the Potency entry in the assay with CP192 is “inactive”. For the same compound, the max response in assay [3] is -1.31% (inactive). Moreover, the activity, negative = inhibition is -6.43% (inactive) in assay [7] (parasite line A) and 4.85% (inactive) in assay [7] (parasite line B).

For `CO[C@H]1C[C@@H]2CC[C@@H](C)[C@@](O)(O2)C(=O)C(=O)N2CCCC[C@H]2C(=O)O[C@H]([C@H](C)C[C@@H]2CC[C@@H](OC(=O)C(C)(CO)CO)[C@H](OC)C2)CC(=O)[C@H](C)/C=C(\C)[C@@H](O)[C@@H](OC)C(=O)[C@H](C)C[C@H](C)/C=C/C=C/C=C/1C`, the Z-AUC was -1.22 (inactive) in assay [10], -1.04 in assay [10] (measured here: PEO1 parental Z-AUC) and -0.64 in [10] (measured here: PEO4 Z-AUC). In addition, the activity, negative = inhibition was 5.02% (inactive) in assay [7] (parasite line A) and 6.39% (inactive) in assay [7] (parasite line B). Further, the Potency entry with 3D7, with 7G8, with AA1029, with AS120, in the assay on ATS189 and in the assay with ATS95 was “inactive” each time. Further, the Potency entry in the assay with C2A, in the assay with CP185, with CP191 and in the assay on CP192 was “inactive” throughout.

For `OB(O)O`, the activity, negative = inhibition in assay [7] (parasite line A) was 8.7% (inactive); in [7] (parasite line B) it was 9.31% (inactive). Further, the Potency result in the assay with 3D7, with 7G8, in the assay on AA1029, in the assay with AS120, in the assay on ATS189 and in the assay with ATS95 was “inactive” throughout. In addition, the Potency result with C2A, in the assay with CP185, with CP191 and in the assay on CP192 was “inactive” each time.

Turning to `Cc1cc(-c2ccc(N=Nc3ccc4c(S(=O)(=O)O)cc(S(=O)(=O)O)c(N)c4c3O)c(C)c2)ccc1N=Nc1ccc2c(S(=O)(=O)O)cc(S(=O)(=O)O)c(N)c2c1O`, the values for the activity, negative = inhibition in [7] (parasite line A) and in [7] (parasite line B) were 3.16% (inactive) and 5.39% (inactive), respectively. For the same compound, the Potency result in the assay on 3D7, in the assay with 7G8, in the assay with AA1029, in the assay with AS120, in the assay on ATS189 and in the assay with ATS95 was “inactive” each time. The Potency entry in the assay on C2A, in the assay with CP185, in the assay with CP191 and in the assay on CP192 was “inactive” in each case.

In the case of `COc1ccc(/C=N/NC(=O)c2ccncc2)c(C(=O)O)c1OC`, the activity, negative = inhibition in assay [7] (parasite line A) is 15.9% (inactive); in assay [7] (parasite line B), -6.37% (inactive). The Potency result in the assay with 3D7, with 7G8, in the assay on AA1029, with AS120, with ATS189 and with ATS95 was “inactive” each time. The Potency result in the assay on C2A, with CP185, with CP191 and with CP192 was “inactive” each time.
